Shown are actives, neighbours in structure and some others; about 6.6% of the full set was active somewhere.
BoNT-A LC inh2: BoNT A light chain protease inhibition; AID 588499; multiplex microsphere protease substrate cleavage, flow cytometry; inhibition, % at 10 µM; 0.17% of 360,000 active
GDH-TPI inh: counter-screen for M. tuberculosis FBA inhibitors: GDH-TPI coupled enzymes; 1.2% of 360,000 active; inhibition, % at 4.8 µM; GDH-TPI coupled enzyme counterscreen, NADH absorbance; in the data active = inhibition above about 30%
Anthrax LF prot: anthrax lethal factor protease inhibition. P15917. inhibition, % at 10 µM. 0.12% of 360,000 active. multiplex microsphere protease cleavage assay, LF. AID 588501
Autofluor counter: counter-screen for toxin protease inhibitors: compound fluorescence; fluorescence intensity (test concentration not listed); compound autofluorescence counterscreen, microsphere flow cytometry; active compounds read high; AID 624483; 3.1% of 360,000 active; in the data active = fluorescence intensity above about 16000; inconclusive = no clear call, values can overlap the other calls
BoNT-F LC inh: blocks Botulinum neurotoxin F light chain protease; AID 588497; inhibition, % at 10 µM; Multiplex microsphere protease cleavage assay, flow cytometry; 0.22% of 360,000 active; in the data active = inhibition above about 35%, passing the limit was not always enough; inconclusive = no clear call, values can overlap the other calls
FBA Mtb inh: Mtb fructose-bisphosphate aldolase inhibition | purified M. tuberculosis FBA, fluorescence read-out | inhibition, % at 1 µM | 2.3% of 360,000 active | AID 588726; in the data active = inhibition above about 27%
Target sequence (P9WQA3 whole entry, looked up): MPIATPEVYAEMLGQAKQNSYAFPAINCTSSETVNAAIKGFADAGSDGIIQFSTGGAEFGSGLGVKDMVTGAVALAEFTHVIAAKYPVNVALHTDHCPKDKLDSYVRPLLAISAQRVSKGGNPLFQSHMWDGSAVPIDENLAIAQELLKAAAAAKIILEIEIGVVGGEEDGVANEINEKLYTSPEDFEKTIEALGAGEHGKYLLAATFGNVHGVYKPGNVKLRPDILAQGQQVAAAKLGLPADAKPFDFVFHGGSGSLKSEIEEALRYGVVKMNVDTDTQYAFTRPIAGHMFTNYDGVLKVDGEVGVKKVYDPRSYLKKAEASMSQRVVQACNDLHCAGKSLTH
Of the large screens only hits and unclear results are named; the others gave an inactive call. Cut-off read from the data, not from the text of the source, unless noted: active = inhibition above about 30%; inconclusive = no clear call, values can overlap the other calls; inactive = below that.

CCC(C(=O)N1CCC2(CC1)OCCO2)c1ccccc1 (stereo unspecified)	BoNT-A LC inh2 inconclusive, Autofluor counter 16484
CCOC(=O)C1(C)CCCN(C(=O)c2c(F)cccc2F)C1 (stereo unspecified)	none
COc1ccc(/C=C(\NC(=O)c2cccs2)C(=O)Nc2ccccc2C)cc1OC	GDH-TPI inh 38
Cc1occc1-c1nnc(SCC(=O)Nc2ccccn2)o1	none
COc1cc(/C=N/N2CCN(Cc3ccc(Cl)cc3)CC2)ccc1OC(C)=O	BoNT-F LC inh inconclusive
Cn1nnnc1SCC(=O)Nc1ccc(Oc2ccccc2)cc1	none
CNC(=O)CSc1nc2nn(-c3ccccc3)c(=O)c-2c2n1CCCCC2	Autofluor counter 21375
Cc1ccc(S(=O)(=O)Nc2ccccc2C(=O)N2CCCCC2)cc1	none
O=C(NCc1ccc(Cl)cc1)c1cc(-c2ccco2)on1	none
COC(=O)C1=C(NC(=O)c2cccc(OC)c2)CCS1	Autofluor counter 22750
CCc1cc(C(=O)Nc2ccc(S(=O)(=O)NC3=NCCCCC3)cc2)sc1C	none
N#C/C(=C\C=C\c1ccccc1)C(=O)NCc1ccco1	GDH-TPI inh 63.4
CCOC(=O)C(O)(c1ccc(NC(=O)c2ccc(Cl)c(Cl)c2)cc1)C(F)(F)F (stereo unspecified)	none (no result: BoNT-A LC inh2, Anthrax LF prot, Autofluor counter, BoNT-F LC inh)
COc1ccc2cc(/C(C)=N/NC(=O)c3cc(C)oc3C)ccc2c1	FBA Mtb inh 198
CC1CN(CC(O)c2ccc(Br)cc2)CCO1 (stereo unspecified)	none
CCOc1ccccc1Nc1cc2n(c(=O)n1)CCc1cc(OC)c(OC)cc1-2	GDH-TPI inh 34, BoNT-F LC inh inconclusive
O=C(OCc1cccc(F)c1)c1ccc2c(=O)n3c(nc2c1)CCC3	none
O=C(Nc1c(C(=O)N2CCCC2)cnn1-c1ccccc1)c1cccc(F)c1	BoNT-A LC inh2 inconclusive, Autofluor counter 21118
O=C1CSc2ccccc2N1Cc1ccccc1F	Autofluor counter 24057
CCCc1ccc(-c2cc(C(=O)NCCc3ccc(S(N)(=O)=O)cc3)c3ccccc3n2)cc1	Autofluor counter 22125
COc1ccc(CN(C)CC(O)COc2ccc(C(=O)c3ccccc3)cc2)c(OC)c1OC (stereo unspecified)	none
Cc1ccccc1NC(=O)C1CCCN(C(=O)Nc2ccc(F)cc2)C1 (stereo unspecified)	none
Cc1cccc(NC(=O)C2CCCN(C(=O)Nc3ccccc3)C2)c1C (stereo unspecified)	BoNT-A LC inh2 inconclusive, Autofluor counter 22928
CCCCN(C(=O)C1CC(=O)N(CCc2ccc(OC)c(OC)c2)C1)c1c(N)n(CC(C)C)c(=O)[nH]c1=O (stereo unspecified)	none
NS(=O)(=O)c1ccc(N2N=C(c3ccccc3)CC2c2ccccc2)cc1 (stereo unspecified)	FBA Mtb inh active
O=C(Nc1ccc(F)cc1F)c1cc(-c2ccco2)on1	BoNT-A LC inh2 inconclusive, Autofluor counter 23169
CCN1CCCC1CNC(=O)COc1cc(=O)n(C)c2ccccc12 (stereo unspecified)	Autofluor counter 23013
Cn1c(=O)c2c(ncn2Cc2ccccc2)n(C)c1=O	none
Cc1cc(NC(=O)CCSc2nc(-c3ccco3)cc(C(F)(F)F)n2)no1	none
COc1cccc(CN2CC(C(=O)N(C)CC3CCOCC3)CCC2=O)c1 (stereo unspecified)	none (no result: BoNT-A LC inh2, Anthrax LF prot, Autofluor counter, BoNT-F LC inh)
COc1cc(OC)cc(-c2c(C#Cc3ccsc3)c3cc(-c4cc(F)cc(F)c4)ccc3n2C)c1	none
CCCCc1cc(=O)oc2cc(C)cc(OCC(=O)N3CCC(C(N)=O)CC3)c12	none
COc1ccc([N+](=O)[O-])cc1/C=N/NC(=O)/C(=C\c1cccs1)NC(=O)c1ccccc1	GDH-TPI inh 43
Cn1c(C(=O)NC2CCCCC2)cc2c(=O)n3ccccc3nc21	FBA Mtb inh 114
Cc1nc(N2CCN(c3ccccc3)CC2)nc2c1C(=O)CCC2	Autofluor counter 22851
CCOC(=O)c1c(CN2CCNCC2)nc2ccc(Cl)cc2c1-c1ccccc1	none
CC(C)CNS(=O)(=O)c1ccc2c(c1)OCCO2	Autofluor counter 24162
O=C(C1CCCN(c2ncccn2)C1)N1CCc2ccccc21 (stereo unspecified)	Autofluor counter 17813
CC(=O)/C=N/Nc1ccccc1	GDH-TPI inh 36.2
CCCCNc1cc(F)nc(N)n1	none
CCSC1=NCCN1C(=O)c1ccc(S(=O)(=O)N(C)C)cc1	none
C#CCNC(=O)C1=C[C@H](c2csc3ccccc23)C[C@H](OCCCCO)O1	none
CNc1cncc(-c2ccc(CN(C)C)cc2)n1	FBA Mtb inh active
CCN(CC)C(=O)Oc1ccc2c(=O)c(-c3ccccc3)coc2c1	Autofluor counter 21592
COc1cc(/C=C2\SC(=Nc3ccccc3OC)NC2=O)ccc1O	none
CCCS(=O)(=O)c1c(S(=O)(=O)CCC)c2cnccn2c1C(=O)c1ccc(OC)cc1	BoNT-F LC inh inconclusive
O=C(OCC(=O)N1CCN(C(=O)COC(=O)c2ccccc2NCCO)CC1)c1ccccc1NCCO	FBA Mtb inh 162
COC(=O)c1ccsc1NC(=O)CN1CCN(Cc2ccc3c(c2)OCO3)CC1	Autofluor counter 21667
O=C(NC1=NCCS1)C1CCN(S(=O)(=O)c2ccccc2C(F)(F)F)CC1	none
COc1ccccc1NC(=S)N1CCC(C(=O)c2ccc(F)cc2)CC1	none
CN(C)c1nc(OCCNC(=O)COc2ccc(Cl)cc2Cl)nc(N(C)C)n1	Autofluor counter 22763
O=C(CCCSc1nc(-c2ccco2)cc(C(F)(F)F)n1)NCC1CCCO1 (stereo unspecified)	GDH-TPI inh 33
CC(=O)C1=C(O)C(=O)N(c2ccc(O)cc2)C1c1cccc(F)c1 (stereo unspecified)	none
CC(NC(=O)c1ccc(C(C)(C)C)cc1)C(=O)O (stereo unspecified)	Autofluor counter 21690
CCOC(=O)c1cc2c(=O)n3ccccc3nc2n(CCOC)c1=NC(=O)C(C)(C)C	FBA Mtb inh active
O=C(CCSc1nc(-c2ccco2)cc(C(F)(F)F)n1)NCC1CCCO1 (stereo unspecified)	GDH-TPI inh 33
Cc1ccc(N=Cc2cccc(O)c2O)c(C)c1	Autofluor counter inconclusive
Cn1c(=O)c2c(nc(NCCCN3CCOCC3)n2Cc2ccc(Cl)cc2)n(C)c1=O	Anthrax LF prot inconclusive, Autofluor counter inconclusive
O=C(COc1ccc(F)cc1Br)Nc1ccccc1N1CCOCC1	Autofluor counter inconclusive
NC(=O)c1[nH]cnc1N	none
Cc1ccc(/C=N/NC(=O)c2ccco2)s1	GDH-TPI inh 38, Autofluor counter 25160
CCn1nc(C)c(C(=O)Nc2cc(Oc3ccc(Cl)cc3)cc([N+](=O)[O-])c2)c1C	Autofluor counter 19896
CCOC(=O)c1cc2c(=O)n3ccccc3nc2n(C(C)C)c1=NC(=O)c1ccncc1	FBA Mtb inh 123
COc1ccc(CCn2c(=N)c(C(=O)NCC3CCCO3)cc3c(=O)n4ccccc4nc32)cc1 (stereo unspecified)	none
COc1ccc2nc(C)cc(N3CCN(c4ccccc4)CC3)c2c1	none
Cc1ccc(-n2nnc3c(=O)oc4ccccc4c32)cc1	none (no result: BoNT-A LC inh2, Anthrax LF prot, Autofluor counter, BoNT-F LC inh)
COc1ccc(C(CC(=O)c2ccc(O)cc2)S(=O)(=O)c2ccc(C)cc2)cc1 (stereo unspecified)	GDH-TPI inh 34.2
CC(C)CNC(=O)CSc1nc2nn(-c3ccccc3)c(=O)c-2c2n1CCCCC2	none
COc1ccc2nc(C)cc(N3CCOCC3)c2c1	Autofluor counter 19626
CC(=O)C1=C(O)C(=O)N(c2ccc(S(=O)(=O)Nc3nccs3)cc2)C1c1ccc(F)cc1 (stereo unspecified)	GDH-TPI inh 32.1
OCCN(Cc1ccccc1)Cc1ccccc1F	none
CCc1cc2c(=O)c(-c3cnn(-c4ccccc4)c3)coc2c(CN2CCOCC2)c1O	none

Compound activity deposited in PubChem BioAssay by several laboratories.
